From PubChem BioAssay (EPA / NIEHS) come the findings set out here.

Each structure is given as a SMILES string. “And” between values parts separate entries of the source, which are not always exact repeats. Equal values may be shown once. Some structures have more than one record in an assay (separate samples or runs), and their calls can disagree. The source made the active and inactive calls. How the source made its calls: active means hit-call score of the fitted dose curve at least 0.9, where 1 is the maximum; inactive means score below 0.9.

Read-out in test [1]: Urokinase-type plasminogen activator receptor (uPAR), PLAUR (gene 5329)
Put plainly: BSK_4H_uPAR: BioMAP Diversity Plus: 4H Assay for Urokinase-type plasminogen activator receptor (uPAR) Biomarker Activity (AID 2283030). The note with it: primary human endothelial cells (HUVEC); actives raise or lower the signal. The gist of the method:
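Primary human umbilical vein endothelial cells were exposed to chemical for 24 h before cell-surface uPAR was quantified by ELISA. Activity was fitted bidirectionally against the DMSO negative control baseline.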

Read-out in test [2]: Vascular endothelial growth factor receptor 2 (Homo sapiens) (UniProt P35968)
Put plainly: BSK_4H_VEGFRII: BioMAP Diversity Plus: 4H Assay for Vascular endothelial growth factor receptor 2 (VEGFR2) Biomarker Activity (AID 2283031).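 On AC50: cell-surface VEGFR2 protein level quantified by ELISA.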 The note with it: primary human endothelial cells (HUVEC); actives raise or lower the signal. The method, boiled down:
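Primary human umbilical vein endothelial cells in the BioMAP 4H system were dosed with test chemical, and 24 h later VEGFRII was measured by ELISA. Activity was fitted bidirectionally against DMSO as negative control and baseline.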

Read-out in test [3]: Human Leukocyte Antigen - DR isotype (HLADR), HLA-DRA (gene 3122)
Put plainly: BSK_BE3C_HLADR: BioMAP Diversity Plus: BE3C Assay for Human Leukocyte Antigen - DR isotype (HLADR) Biomarker Activity (AID 2283032). The note with it: primary human bronchial epithelial cells; actives raise or lower the signal. The method, boiled down:
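Primary human bronchial epithelial cells (BE3C); 24 h chemical exposure; HLA-DR by ELISA; bidirectional curve fit vs DMSO baseline.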

Read-out in test [4]: Vascular cell adhesion molecule 1 (VCAM1), VCAM1 (gene 7412)
In words: BSK_4H_VCAM1: BioMAP Diversity Plus: 4H Assay for Vascular cell adhesion molecule 1 (VCAM1) Biomarker Activity (AID 2283033).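 On outcome: cell-surface VCAM-1 protein measured by ELISA.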 The note with it: primary human endothelial cells (HUVEC); actives raise or lower the signal. The method, boiled down:
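HUVEC, 24 h post-dose; VCAM-1 by ELISA. Bidirectional curve fit vs DMSO baseline. Parallel SRB total-protein stain (0.1% SRB after 10% TCA fixation, 560 nm) for cytotoxicity.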

Read-out in test [5]: Interferon-gamma inducible Protein 10 (IP10), CXCL10 (gene 3627)
In words: BSK_BE3C_IP10: BioMAP Diversity Plus: BE3C Assay for Interferon-gamma inducible Protein 10 (IP10) Biomarker Activity (AID 2283034). The note with it: primary human bronchial epithelial cells; actives raise or lower the signal. The method, boiled down:
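ELISA readout of IP-10 in BE3C system: primary human bronchial epithelial cells, 24 h post-dosing; bidirectional curve fit vs DMSO baseline.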

Read-out in test [6]: Monokine induced gamma interferon (MIG), CXCL9 (gene 4283)
In words: BSK_BE3C_MIG: BioMAP Diversity Plus: BE3C Assay for Monokine induced gamma interferon (MIG) Biomarker Activity (AID 2283035).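 On outcome: MIG protein measured by ELISA in BE3C cultures after 24 h of dosing.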 The note with it: primary human bronchial epithelial cells; actives raise or lower the signal. The gist of the method: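 hu bronchial epithelial 1° cells, 24 h cpd; MIG by ELISA; bidirectional fit, DMSO = baseline.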

Read-out in test [7]: Transforming growth factor beta 1 (TGFb1), TGFB1 (gene 7040)
Put plainly: BSK_BE3C_TGFb1: BioMAP Diversity Plus: BE3C Assay for Transforming growth factor beta 1 (TGFb1) Biomarker Activity (AID 2283036;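 on outcome: TGF-b1 protein level measured by ELISA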). The note with it: primary human bronchial epithelial cells; actives raise or lower the signal. The method, boiled down: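 Read-out: ELISA for TGF-b1 in primary human bronchial epithelial cultures, 24 h post-dose. Bidirectional curve fitting vs DMSO control; gain or loss of signal both scored.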

Read-out in test [8]: Plasminogen activator inhibitor-1 (PAI1), SERPINE1 (gene 5054)
Put plainly: BSK_BE3C_PAI1: BioMAP Diversity Plus: BE3C Assay for Plasminogen activator inhibitor-1 (PAI1) Biomarker Activity (AID 2283037). The note with it: primary human bronchial epithelial cells; actives raise or lower the signal. The method, boiled down:
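ELISA read-out of PAI-1 from human bronchial epithelial primary cells, 24 h post-dosing; bidirectional curve fit vs DMSO baseline, gain or loss of signal scored.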

Read-out in test [9]: urokinase plasminogen activator (uPA), PLAU (gene 5328)
Put plainly: BSK_BE3C_uPA: BioMAP Diversity Plus: BE3C Assay for urokinase plasminogen activator (uPA) Biomarker Activity (AID 2283038).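 On outcome: uPA protein level quantified by ELISA in cell cultures; uPA read one day after compound addition.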 The note with it: primary human bronchial epithelial cells; actives raise or lower the signal. The method, boiled down: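 Human primary bronchial epithelial cells were exposed to chemical for 24 h, then uPA levels were measured by ELISA. Responses were fitted bidirectionally against DMSO as negative control and baseline. Parallel SRB staining of total protein gauged overt cytotoxicity.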

Read-out in test [10]: Urokinase-type plasminogen activator receptor (uPAR), PLAUR (gene 5329)
Put plainly: BSK_BE3C_uPAR: BioMAP Diversity Plus: BE3C Assay for Urokinase-type plasminogen activator receptor (uPAR) Biomarker Activity (AID 2283039).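 On outcome: cells exposed to compound for one day before measurement.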 The note with it: primary human bronchial epithelial cells; actives raise or lower the signal. The gist of the method:
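ELISA readout of uPAR on human lung primary bronchial epithelial cells, 24 h post-dosing. Bidirectional curve fit relative to DMSO vehicle baseline; gain or loss of signal both scored.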

Read-out in test [11]: Interleukin-6 (IL6), IL6 (gene 3569)
Put plainly: BSK_CASM3C_IL6: BioMAP Diversity Plus: CASM3C Assay for Interleukin-6 (IL6) Biomarker Activity for (AID 2283040). The note with it: primary human coronary artery smooth muscle cells; actives raise or lower the signal.

Read-out in test [12]: Tissue plasminogen activator (tPA), PLAT (gene 5327)
Put plainly: BSK_BE3C_tPA: BioMAP Diversity Plus: BE3C Assay for Tissue plasminogen activator (tPA) Biomarker Activity (AID 2283041).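 On outcome: tPA level quantified by ELISA one day after compound addition.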 The note with it: primary human bronchial epithelial cells; actives raise or lower the signal. The gist of the method:
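ELISA read-out of tPA on human primary bronchial epithelial cells, 24 h post-dosing; bidirectional fit vs DMSO negative control/baseline.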

Read-out in test [13]: Interleukin-8 (IL8), CXCL8 (gene 3576)
Put plainly: BSK_CASM3C_IL8: BioMAP Diversity Plus: CASM3C Assay for Interleukin-8 (IL8) Biomarker Activity (AID 2283042).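 Further: IL-8 protein level quantified by ELISA.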 The note with it: primary human coronary artery smooth muscle cells; actives raise or lower the signal.

Read-out in test [14]: Human Leukocyte Antigen - DR isotype (HLADR), HLA-DRA (gene 3122)
In words: BSK_CASM3C_HLADR: BioMAP Diversity Plus: CASM3C Assay for Human Leukocyte Antigen - DR isotype (HLADR) Biomarker Activity (AID 2283043).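 Further: cell-surface HLA-DR protein level quantified by ELISA.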 The note with it: primary human coronary artery smooth muscle cells; actives raise or lower the signal.

Read-out in test [15]: Macrophage colony-stimulating factor (MCSF), CSF1 (gene 1435)
Put plainly: BSK_CASM3C_MCSF: BioMAP Diversity Plus: CASM3C Assay for Macrophage colony-stimulating factor (MCSF) Biomarker Activity (AID 2283044).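 Further: M-CSF protein amount quantified by ELISA after 24 h exposure.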 The note with it: primary human coronary artery smooth muscle cells; actives raise or lower the signal.

Read-out in test [16]: Low-density lipoprotein receptor (LDLR), LDLR (gene 3949)
In words: BSK_CASM3C_LDLR: BioMAP Diversity Plus: CASM3C Assay for Low-density lipoprotein receptor (LDLR) Biomarker Activity (AID 2283045).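 Further: LDLR protein level on the cell surface quantified by ELISA.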 The note with it: primary human coronary artery smooth muscle cells; actives raise or lower the signal.

Read-out in test [17]: Monocyte Chemoattractant Protein-1 (MCP1), CCL2 (gene 6347)
In words: BSK_CASM3C_MCP1: BioMAP Diversity Plus: CASM3C Assay for Monocyte Chemoattractant Protein-1 (MCP1) Biomarker Activity (AID 2283046).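 Further: MCP-1 level quantified by ELISA 24 h after dosing.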 The note with it: primary human coronary artery smooth muscle cells; actives raise or lower the signal.

The nature of test [18]: BSK_CASM3C_Proliferation: Cell Proliferation Assessment in the BioMAP Diversity Plus: CASM3C Assay (AID 2283047).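 Further: sulforhodamine B total protein stain as relative cell number at 560 nm; sub-confluent cells exposed 48 h before staining; fitted both ways against DMSO so gain or loss of cell number.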 The note with it: primary human coronary artery smooth muscle cells.
Read-out in test [19]: Monokine induced gamma interferon (MIG), CXCL9 (gene 4283)
In words: BSK_CASM3C_MIG: BioMAP Diversity Plus: CASM3C Assay for Monokine induced gamma interferon (MIG) Biomarker Activity (AID 2283048). The note with it: primary human coronary artery smooth muscle cells; actives raise or lower the signal.

Read-out in test [20]: serum amyloid A (SAA), SAA1 (gene 6288)
Put plainly: BSK_CASM3C_SAA: BioMAP Diversity Plus: CASM3C Assay for serum amyloid A (SAA) Biomarker Activity (AID 2283049).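 Further: SAA protein level quantified by ELISA.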 The note with it: primary human coronary artery smooth muscle cells; actives raise or lower the signal.

With `CC(C)Oc1cc(-n2nc(C(C)(C)C)oc2=O)c(Cl)cc1Cl`, the outcome in test [1], in [6], in test [7], in test [10], in test [11] and in test [12] was inactive. Further, the result in test [13], in test [14], in [15], in test [16], in test [17] and in test [19] was inactive. The outcome in [20] was inactive. Also, the AC50 (as a rule, the concentration at which the activity in the assay is half-maximal) in test [2] was 32.9 µM (active); in [3], 27.4 µM (active); in test [4] it was 28.2 µM (active); in [5], 33.9 µM (active); in test [8] it was 20 µM (active); in test [9], 27.6 µM (active). The AC50 in test [18] was 29 µM (active).

`OC(c1ccc(Cl)cc1)(c1cncnc1)c1ccccc1Cl` (centres undefined): the AC50 was 18.3 µM (active) in [1], 30.3 µM (active) in test [5] and 27.6 µM (active) in [18]. Besides, the outcome in [2], in test [4], in test [7], in test [8], in test [9] and in test [10] was inactive. Also, the outcome in test [11], in [12], in test [13], in test [14], in test [15] and in test [16] was inactive. For the same compound, the result in [17], in test [19] and in test [20] was inactive.

For `CON(C)C(=O)Nc1ccc(Cl)c(Cl)c1`, the outcome in [1], in test [3], in [4], in test [5], in test [7] and in test [8] was inactive. The outcome in [9], in test [10], in test [11], in [12], in test [13] and in test [14] was inactive. Moreover, the outcome in [15], in test [16], in test [17], in [18], in test [19] and in test [20] was inactive.

Turning to `N#Cc1nn(-c2c(Cl)cc(C(F)(F)F)cc2Cl)c(N)c1S(=O)C(F)(F)F` (centres undefined), the AC50 in [1] is 23.2 µM (active); in [2], 31.7 µM (active); in test [4] it was 20 µM (active); in [5], 23.2 µM (active); in test [8], 20 µM (active); in [15], 25.1 µM (active). Also, the concentration at half-maximal activity (AC50) in test [18] is 20 µM (active). The result in [7], in test [9], in test [10], in [11], in [12] and in [13] was inactive. The outcome in test [14], in [16], in test [17], in [19] and in [20] was inactive.

Consider `CCCN(CCC)c1c([N+](=O)[O-])cc(S(N)(=O)=O)cc1[N+](=O)[O-]`, for which the AC50 in [1] was 33 µM (active) [middle of 4 runs]; in [3], 35 µM (active) [middle of 4 runs]; in test [4], 38.1 µM (active) [middle of 4 runs]; in test [5], 36.9 µM (active) [middle of 4 runs]; in test [6] it was 38.4 µM (active) [middle of 4 runs]; in [7], 31.3 µM (active) and 31.1 µM (active) and 36.7 µM (active). Further, the AC50 in test [8] is 34.2 µM (active) [middle of 4 runs]; in [9] it was 33.6 µM (active) [middle of 4 runs]; in test [10] it was 38.1 µM (active) [middle of 4 runs]; in test [11], 35.2 µM (active) [middle of 4 runs]; in [12], 30.3 µM (active) [middle of 4 runs]; in [13], 33.5 µM (active) [middle of 4 runs]. The AC50 was 34.4 µM (active) [middle of 4 runs] in test [14]; 36.1 µM (active) [middle of 4 runs] in test [15]; 39.7 µM (active) in test [16]; 37.1 µM (active) [middle of 4 runs] in test [17]; 35.1 µM (active) [middle of 4 runs] in [18]; 34.7 µM (active) [middle of 4 runs] in test [19]. Besides, in test [20], the AC50 was 37.1 µM (active) [middle of 4 runs]. The result in test [16] was inactive.
